A selection: hits, their analogues and other compounds. The true share with any hit is near 0.95%.
A488 autofl = A488 region autofluorescence; compound autofluorescence, A488 spectral region, dye equivalency; Compound Type: qHTS ECL - MLSMR; max dye equivalency, M; 59,000 tested, 0.1% active
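Spectroscopic profiling in the A488 region: compounds in pH 8.0 Tris (100 mM), 15 min RT, CCD imaging with 480 nm excitation and 540 nm emission; responses normalized against A488 dye standards.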
Resorufin fluor = compounds fluorescent in resorufin spectral region; AID 588; max dye-equivalent concentration, M; Compound fluorescence, resorufin region 547/598 nm, buffer; active compounds read high; 59,000 tested, 0.04% active
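Read-out: intrinsic compound fluorescence at ex 547/em 598 nm after 15 min at RT in pH 8.0 Tris (100 mM). Values expressed as resorufin-equivalent concentration from per-plate standard series.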
Texas Red fluor = Texas Red region autofluorescence; Compound fluorescence, Texas Red channel, 547/618 nm; active compounds read high; max dye-equivalent concentration, M; 59,000 tested, 0.06% active; in the data active = max dye-equivalent concentration above about 10 nM; inconclusive = between about 1.1 nM and that limit
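Compound titrations in 100 mM Tris pH 8.0 were incubated 15 min at room temperature and read at 547 nm excitation / 618 nm emission. Texas Red six-point standard curve on each plate converted fluorescence to dye-equivalent concentration.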
Fluorescein autfl = compound fluoresces in the fluorescein spectral region; AID 593; max fluorescein-equivalent concentration, M; Compound autofluorescence, 480/540 nm, fluorescein-equivalent; active compounds read high; 59,000 tested, 0.91% active; in the data active = max fluorescein-equivalent concentration above about 10 nM; inconclusive = between about 1.1 nM and that limit
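Each compound is tested across a concentration series in 100 mM Tris buffer at pH 8.0. After 15 min at room temperature, plates are imaged with 480 nm excitation and 540 nm emission filters, and intensities are converted to fluorescein-equivalent values.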
A647 fluor = compound autofluorescence in A647 spectral region. max dye-equivalent concentration, M. 59,000 tested, under 10 active. Compound fluorescence, A647 channel (570/671 nm), Tris buffer;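 note: values scaled relative to a standard on each plate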
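Spectral profiling of library compounds in pH 8.0 Tris: 15 min room-temperature incubation, single ex/em pair (570/671 nm), response normalized to Alexa 647 equivalents.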
Rhodamine fluor = compound autofluorescence in rhodamine spectral region | Rhodamine-region fluorescence, 547/598 nm, Tris buffer; active compounds read high | max dye-equivalent concentration, M | 59,000 tested, 0.05% active; in the data active = max dye-equivalent concentration above about 11 nM; inconclusive = between about 1.1 nM and that limit
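Compound fluorescence in 100 mM Tris, pH 8.0, read after 15 min at room temperature with 547 nm excitation and 598 nm emission. Output is dye-equivalent concentration from an on-plate rhodamine standard series.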
* hit, by the source's call; i = inactive; ? = inconclusive; ! = a repeat was not active. Unless noted, the rule behind the calls is not given here.

SMILES | A488 autofl | Resorufin fluor | Texas Red fluor | Fluorescein autfl | A647 fluor | Rhodamine fluor
Nc1ccn([C@H]2CC[C@H](CO)O2)c(=O)n1 | i | i | i | ? | 4.6e-08 | i
CC(C)c1nnc(NC(=O)CCC(=O)NCc2ccc3c(c2)OCO3)s1 | ? | i | i | 1.3e-07M* | 2.2e-09 | i
CC[C@]1(O)C[C@H]2CN(CCc3c([nH]c4ccccc34)[C@](C(=O)OC)(c3cc4c(cc3OC)N(C)[C@@H]3[C@](O)(C(=O)OC)[C@H](OC(C)=O)[C@]5(CC)C=CCN6CC[C@]43[C@@H]65)C2)C1 | i | i | i | ? | 1.9e-09 | i
Cc1ccc(S(=O)(=O)c2cc3c(=O)n4ccccc4nc3n(Cc3ccco3)c2=N)cc1C | i | i | i | 1.2e-08M* | 4.1e-08 | i
Cc1nn2cnc3sc4c(c3c2nc1=O)CCCC4 | i | i | i | 1e-08M* | 1.3e-09 | i
COc1ccccc1C(=O)Nc1ccccn1 | i | i | ? | ? | 3.7e-08 | i
NS(=O)(=O)c1cc2c(cc1Cl)NCNS2(=O)=O | i | i | i | 1.1e-08M*! | 1.5e-08 | i
Nc1cc(-c2ccncc2)c[nH]c1=O | i | i | i | 1.1e-08M* | 5.1e-08 | i
COc1cccc(Nc2ncc3nc(-c4cn(C)c5ccccc45)c(=O)n(CCC#N)c3n2)c1 | i | i | i | 2.4e-08M* | 2.5e-08 | i
CC(=O)N1C(=O)C(=C2C=C(C)OC(C)=C2)c2ccccc21 | 1.3e-08M* | i | i | 2.3e-07M* | 1.9e-08 | i
COc1ccc(NC(=O)N2CCC3(CC2)CCN(C(=O)c2ccncc2)CC3)cc1 | i | i | i | i | 1e-09 | i
COc1cc(C2C3=C(CC(C)(C)CC3=O)Nc3c2c(=O)[nH]c(=O)n3Cc2ccccc2)ccc1O (stereo unspecified) | i | i | i | ? | 1e-09 | i
Cc1ccc(C2NC(=O)c3ccccc3N2)s1 (stereo unspecified) | i | i | ? | i | 2.4e-09 | i
COc1ccccc1NC(=O)c1cc2ccc(O)cc2o/c1=N\O | i | i | i | 1.5e-08M* | 3.4e-08 | i
C=CCn1c(O)c(CN2CCOCC2)c(C)c(C#N)c1=O | i | i | ? | 1.3e-08M* | 5.3e-09 | i
COc1ccccc1-c1nccc(Nc2ccc(F)cc2)n1 | i | i | i | ? | 4.1e-08 | i
COC(=O)c1ccc(C2/C(=C(/O)c3ccc(OC(C)C)cc3)C(=O)C(=O)N2c2cc(C)on2)cc1 (stereo unspecified) | i | i | ? | i | 8e-09 | i
C=C[C@@H]1CN2CC[C@@H]1C[C@H]2[C@H](O)c1ccnc2ccc(OC)cc12 | i | i | i | i | 7e-09 | i
CN(C)c1ccc(/C=c2\sc3n(c2=O)CCCN=3)cc1 | i | i | i | 1.5e-08M* | 1e-09 | i
CCOC(=O)c1sc(N)c(C#N)c1CSc1nc2ccc(OCC)cc2[nH]1 | i | i | i | i | 6.6e-09 | i
O=C(NCc1ccccc1F)C1CCN(C(=O)NCc2ccccc2)CC1 | i | i | i | i | 1.5e-08 | i
Nc1ncnc2nc[nH]c12.Nc1ncnc2nc[nH]c12.[Cl][Pt]([Cl])([Cl])[Cl] | i | i | i | i | 1e-09 | i
CC(CS(=O)(=O)c1cccc2cccnc12)N1CCCCC1 (stereo unspecified) | i | i | i | 1.6e-08M* | 4.8e-08 | i
O=C(O)[C@@H]1CCCN1Cc1cc2ccccc2c2ccccc12 | i | i | i | ? | 5.7e-08 | i
c1csc(CNc2nc(-c3ccoc3)nc3ccccc23)c1 | i | i | i | i | 1e-09 | i
CN(C)CC[C@H](c1ccc(Cl)cc1)c1ccccn1 | i | i | ? | 1.3e-08M*! | 9.6e-09 | i
C[C@H]1[C@H](C)CC[C@@]2(C(=O)O)CC[C@]3(C)C(=CC[C@H]4[C@@]5(C)C[C@@H](O)[C@H](O)[C@@](C)(CO)[C@@H]5CC[C@@]43C)[C@@H]12 | i | i | i | i | 1e-09 | i

Assay outcomes deposited in PubChem by National Center for Advancing Translational Sciences (NCATS).
